Drawing on paper PMC7862700, “An all-to-all approach to the identification of sequence-specific readers for epigenetic DNA modifications on cytosine”, this text covers binding signal for one sequence.

Holding throughout (assay): DAPPL (digital affinity profiling via proximity ligation, sequencing); 10 mM Tris-HCl pH 7.5, 50 mM NaCl, 1 mM DTT, 4% glycerol, room temperature, 30 min; GST-TFs on glutathione beads, 16-mer random dsDNA library, 0.1% formaldehyde crosslink after washing; high values mean tight binding
The target of one assay is T1, FLI1 (Homo sapiens, UniProt Q01543 1-452).
T1 sequence: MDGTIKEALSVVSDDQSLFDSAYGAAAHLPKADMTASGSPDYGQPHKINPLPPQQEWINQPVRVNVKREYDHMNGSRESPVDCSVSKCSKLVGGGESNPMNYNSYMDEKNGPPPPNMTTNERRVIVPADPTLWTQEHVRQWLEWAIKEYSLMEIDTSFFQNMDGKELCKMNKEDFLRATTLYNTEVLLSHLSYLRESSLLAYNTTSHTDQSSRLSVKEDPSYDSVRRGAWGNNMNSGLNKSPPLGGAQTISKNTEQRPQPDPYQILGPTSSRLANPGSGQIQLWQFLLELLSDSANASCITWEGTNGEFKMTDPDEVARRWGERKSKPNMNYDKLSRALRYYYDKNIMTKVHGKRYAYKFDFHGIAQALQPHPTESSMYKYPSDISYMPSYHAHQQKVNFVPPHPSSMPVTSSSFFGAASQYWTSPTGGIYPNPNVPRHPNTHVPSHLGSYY
To be noted: protein: recombinant; tags: N-terminal GST; dsDNA, one strand shown. The procedure, abridged: (§1)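 Pools of DNA-barcoded human transcription factors, expressed in yeast as GST fusions on glutathione beads and combined with a tag-only sample, were incubated with 200 nmole of a 16-mer random double-stranded DNA library. Incubation took 30 min at room temperature in Tris/NaCl/DTT/glycerol buffer and was followed by washing, 0.1% formaldehyde crosslinking, proximity ligation (BsaI/T4 ligase, 1 h, 37 °C), PCR amplification and sequencing on an Illumina NextSeq500. Binding signal is the ratio of a hexamer's read frequency for a factor to its frequency for the tag-only sample.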

For the next assay, the target named is T2, ELK1 (Homo sapiens, UniProt P19419 1-428).
T2 sequence: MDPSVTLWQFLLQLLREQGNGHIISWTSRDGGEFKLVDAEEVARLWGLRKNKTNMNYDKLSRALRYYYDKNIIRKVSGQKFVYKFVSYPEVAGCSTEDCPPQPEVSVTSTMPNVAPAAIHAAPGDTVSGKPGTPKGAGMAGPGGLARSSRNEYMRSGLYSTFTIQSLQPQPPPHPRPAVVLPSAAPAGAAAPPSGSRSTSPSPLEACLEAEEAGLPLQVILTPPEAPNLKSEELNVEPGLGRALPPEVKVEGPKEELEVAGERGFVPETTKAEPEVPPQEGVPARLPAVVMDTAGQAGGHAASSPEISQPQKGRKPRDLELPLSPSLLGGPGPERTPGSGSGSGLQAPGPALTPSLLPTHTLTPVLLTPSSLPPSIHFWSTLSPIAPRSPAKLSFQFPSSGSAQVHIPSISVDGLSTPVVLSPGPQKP
To be noted: protein: recombinant; tags: N-terminal GST; dsDNA, one strand shown. The procedure, abridged: as §1

In the next assay the target is T3, GABPA (Homo sapiens, UniProt Q06546 1-454).
T3 sequence: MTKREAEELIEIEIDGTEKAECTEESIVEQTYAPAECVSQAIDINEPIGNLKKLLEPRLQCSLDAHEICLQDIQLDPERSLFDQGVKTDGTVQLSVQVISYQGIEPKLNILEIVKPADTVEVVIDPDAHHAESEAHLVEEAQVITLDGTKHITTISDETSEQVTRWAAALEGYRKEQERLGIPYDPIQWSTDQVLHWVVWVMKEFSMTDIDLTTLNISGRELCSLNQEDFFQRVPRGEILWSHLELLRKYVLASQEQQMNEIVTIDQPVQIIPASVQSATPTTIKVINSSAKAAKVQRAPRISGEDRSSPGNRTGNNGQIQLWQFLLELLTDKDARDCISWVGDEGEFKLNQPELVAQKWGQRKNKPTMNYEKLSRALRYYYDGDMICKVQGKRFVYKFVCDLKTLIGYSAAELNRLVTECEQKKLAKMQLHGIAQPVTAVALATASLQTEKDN
To be noted: protein: recombinant; tags: N-terminal GST; dsDNA, one strand shown. Put shortly:
as §1

A further assay deals with T4, ERG (Homo sapiens, UniProt P11308 1-479).
T4 sequence: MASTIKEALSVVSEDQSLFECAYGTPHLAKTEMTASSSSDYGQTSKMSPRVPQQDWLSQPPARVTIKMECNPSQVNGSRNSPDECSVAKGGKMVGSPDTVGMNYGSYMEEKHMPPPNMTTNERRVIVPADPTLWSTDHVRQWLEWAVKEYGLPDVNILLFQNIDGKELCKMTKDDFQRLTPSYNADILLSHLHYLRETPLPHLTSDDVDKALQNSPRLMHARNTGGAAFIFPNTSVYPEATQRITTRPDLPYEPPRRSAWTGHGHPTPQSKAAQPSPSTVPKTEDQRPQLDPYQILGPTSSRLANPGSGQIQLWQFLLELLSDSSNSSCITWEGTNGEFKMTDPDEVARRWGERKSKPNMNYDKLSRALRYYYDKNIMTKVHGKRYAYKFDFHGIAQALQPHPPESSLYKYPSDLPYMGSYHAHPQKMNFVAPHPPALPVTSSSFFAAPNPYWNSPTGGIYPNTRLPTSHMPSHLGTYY
To be noted: protein: recombinant; tags: N-terminal GST; dsDNA, one strand shown. The procedure, abridged:
as §1

A further assay deals with ELF1 (Homo sapiens, UniProt P32519 1-619). To be noted: protein: recombinant; tags: N-terminal GST; dsDNA, one strand shown. The procedure, abridged: as §1
Chain of ELF1 (P32519 whole entry): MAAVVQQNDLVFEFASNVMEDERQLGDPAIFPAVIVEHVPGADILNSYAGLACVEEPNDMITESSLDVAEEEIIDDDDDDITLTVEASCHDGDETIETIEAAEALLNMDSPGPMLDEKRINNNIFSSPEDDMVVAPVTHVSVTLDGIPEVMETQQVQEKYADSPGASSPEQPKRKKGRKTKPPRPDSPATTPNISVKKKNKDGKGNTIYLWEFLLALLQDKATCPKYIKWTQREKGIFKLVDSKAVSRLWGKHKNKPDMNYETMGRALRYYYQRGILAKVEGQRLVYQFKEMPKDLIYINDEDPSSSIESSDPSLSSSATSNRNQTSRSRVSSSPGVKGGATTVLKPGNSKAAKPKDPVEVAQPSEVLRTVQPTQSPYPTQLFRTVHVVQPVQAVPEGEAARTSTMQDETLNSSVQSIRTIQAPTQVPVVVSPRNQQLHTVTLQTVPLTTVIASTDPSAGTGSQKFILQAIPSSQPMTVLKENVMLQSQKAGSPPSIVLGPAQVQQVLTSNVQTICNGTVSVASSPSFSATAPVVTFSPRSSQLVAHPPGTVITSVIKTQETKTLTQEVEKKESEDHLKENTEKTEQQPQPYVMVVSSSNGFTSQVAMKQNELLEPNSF
A further assay addresses T5, EHF (Homo sapiens, UniProt Q9NZC4 1-300).
T5 sequence: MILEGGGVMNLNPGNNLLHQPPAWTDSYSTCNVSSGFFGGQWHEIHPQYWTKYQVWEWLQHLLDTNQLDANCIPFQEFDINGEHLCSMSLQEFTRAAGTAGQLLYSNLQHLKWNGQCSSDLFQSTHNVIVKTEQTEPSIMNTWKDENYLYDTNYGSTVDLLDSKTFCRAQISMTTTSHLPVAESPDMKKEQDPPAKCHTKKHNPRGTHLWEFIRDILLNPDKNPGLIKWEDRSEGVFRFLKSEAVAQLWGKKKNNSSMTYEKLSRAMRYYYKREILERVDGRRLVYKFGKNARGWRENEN
To be noted: protein: recombinant; tags: N-terminal GST; dsDNA, one strand shown. Put shortly: as §1

The target in a further assay is SPIB (Homo sapiens, UniProt Q01892 1-262). To be noted: protein: recombinant; tags: N-terminal GST; dsDNA, one strand shown. Put shortly: as §1
Chain of SPIB (Q01892 whole entry): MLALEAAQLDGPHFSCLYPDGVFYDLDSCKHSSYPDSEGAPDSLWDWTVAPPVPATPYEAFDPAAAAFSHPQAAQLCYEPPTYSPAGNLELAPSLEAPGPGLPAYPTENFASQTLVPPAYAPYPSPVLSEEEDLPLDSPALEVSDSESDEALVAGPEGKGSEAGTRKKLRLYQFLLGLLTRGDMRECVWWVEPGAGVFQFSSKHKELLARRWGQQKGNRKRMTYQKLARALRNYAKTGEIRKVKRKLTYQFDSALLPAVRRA
Another assay has as its target T6, ELK3 (Homo sapiens, UniProt P41970 1-407).
T6 sequence: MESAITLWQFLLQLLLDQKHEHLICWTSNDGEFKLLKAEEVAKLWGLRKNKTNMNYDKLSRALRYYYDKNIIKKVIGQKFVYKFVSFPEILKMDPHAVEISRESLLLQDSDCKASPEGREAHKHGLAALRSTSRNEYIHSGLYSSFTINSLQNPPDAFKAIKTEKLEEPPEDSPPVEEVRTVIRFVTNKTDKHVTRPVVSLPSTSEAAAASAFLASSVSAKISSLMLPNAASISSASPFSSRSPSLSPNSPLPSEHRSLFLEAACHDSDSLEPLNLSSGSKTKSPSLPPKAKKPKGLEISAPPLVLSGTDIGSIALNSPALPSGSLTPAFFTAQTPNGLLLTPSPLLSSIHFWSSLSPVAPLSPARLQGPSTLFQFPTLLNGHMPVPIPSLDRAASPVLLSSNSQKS
To be noted: protein: recombinant; tags: N-terminal GST; dsDNA, one strand shown. Put shortly:
as §1

The target in the next assay is T7, FEV (Homo sapiens, UniProt Q99581 1-238).
T7 sequence: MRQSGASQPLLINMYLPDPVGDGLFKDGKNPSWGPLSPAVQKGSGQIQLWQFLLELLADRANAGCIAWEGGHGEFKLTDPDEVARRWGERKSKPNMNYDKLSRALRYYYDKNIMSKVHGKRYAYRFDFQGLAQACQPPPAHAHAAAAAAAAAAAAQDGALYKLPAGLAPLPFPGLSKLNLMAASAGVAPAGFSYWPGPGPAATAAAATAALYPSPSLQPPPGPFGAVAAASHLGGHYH
To be noted: protein: recombinant; tags: N-terminal GST; dsDNA, one strand shown. The procedure, abridged:
as §1

Another assay deals with ETV5 (Homo sapiens, UniProt P41161 1-510). To be noted: protein: recombinant; tags: N-terminal GST; dsDNA, one strand shown. The procedure, abridged:
as §1

The target in the next assay is HSF1 (Homo sapiens, UniProt Q00613 1-529). To be noted: protein: recombinant; tags: N-terminal GST; chain copies: 3; dsDNA, one strand shown. The procedure, abridged: as §1
Chain of HSF1 (Q00613 whole entry): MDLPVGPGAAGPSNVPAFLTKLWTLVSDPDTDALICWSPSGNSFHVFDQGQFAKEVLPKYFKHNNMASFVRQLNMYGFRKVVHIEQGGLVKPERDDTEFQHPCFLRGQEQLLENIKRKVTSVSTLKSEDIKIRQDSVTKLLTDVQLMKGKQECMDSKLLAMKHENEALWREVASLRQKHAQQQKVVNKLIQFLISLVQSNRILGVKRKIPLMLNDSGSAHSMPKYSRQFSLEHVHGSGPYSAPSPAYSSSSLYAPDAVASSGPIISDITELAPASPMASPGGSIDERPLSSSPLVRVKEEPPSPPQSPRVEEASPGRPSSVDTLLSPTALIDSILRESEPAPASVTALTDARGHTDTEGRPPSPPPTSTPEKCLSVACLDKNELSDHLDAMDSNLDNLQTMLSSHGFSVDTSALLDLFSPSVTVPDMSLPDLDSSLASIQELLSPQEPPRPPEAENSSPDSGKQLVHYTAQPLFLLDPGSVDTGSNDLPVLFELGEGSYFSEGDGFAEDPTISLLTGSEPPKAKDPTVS
In a further assay the target is T8, SPIC (Homo sapiens, UniProt Q8N5J4 1-248).
T8 sequence: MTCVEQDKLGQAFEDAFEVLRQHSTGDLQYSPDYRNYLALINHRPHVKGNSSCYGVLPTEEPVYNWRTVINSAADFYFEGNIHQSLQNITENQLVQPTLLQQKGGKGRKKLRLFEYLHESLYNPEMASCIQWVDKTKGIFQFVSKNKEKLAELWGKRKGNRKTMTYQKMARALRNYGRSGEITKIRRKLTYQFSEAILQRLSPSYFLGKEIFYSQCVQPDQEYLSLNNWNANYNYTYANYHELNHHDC
To be noted: protein: recombinant; tags: N-terminal GST; dsDNA, one strand shown. The procedure, abridged: as §1

The target in another assay is ELF4 (Homo sapiens, UniProt Q99607 1-663). To be noted: protein: recombinant; tags: N-terminal GST; dsDNA, one strand shown. The procedure, abridged:
as §1

The next assay addresses T9, ELK4 (Homo sapiens, UniProt P28324-2 1-405).
T9 sequence: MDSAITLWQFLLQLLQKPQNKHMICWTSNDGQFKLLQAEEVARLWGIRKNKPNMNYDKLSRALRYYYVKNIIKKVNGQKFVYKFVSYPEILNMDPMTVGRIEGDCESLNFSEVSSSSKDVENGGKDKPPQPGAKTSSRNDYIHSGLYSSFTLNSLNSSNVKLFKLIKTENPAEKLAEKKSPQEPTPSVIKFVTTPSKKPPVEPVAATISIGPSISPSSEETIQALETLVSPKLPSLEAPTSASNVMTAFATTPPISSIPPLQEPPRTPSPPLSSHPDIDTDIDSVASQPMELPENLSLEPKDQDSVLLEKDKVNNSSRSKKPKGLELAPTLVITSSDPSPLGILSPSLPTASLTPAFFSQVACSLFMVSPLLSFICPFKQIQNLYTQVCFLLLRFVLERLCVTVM
To be noted: protein: recombinant; tags: N-terminal GST; dsDNA, one strand shown. Put shortly: as §1

The target in the next assay is T10, ETV2 (Homo sapiens, UniProt O00321 1-342).
T10 sequence: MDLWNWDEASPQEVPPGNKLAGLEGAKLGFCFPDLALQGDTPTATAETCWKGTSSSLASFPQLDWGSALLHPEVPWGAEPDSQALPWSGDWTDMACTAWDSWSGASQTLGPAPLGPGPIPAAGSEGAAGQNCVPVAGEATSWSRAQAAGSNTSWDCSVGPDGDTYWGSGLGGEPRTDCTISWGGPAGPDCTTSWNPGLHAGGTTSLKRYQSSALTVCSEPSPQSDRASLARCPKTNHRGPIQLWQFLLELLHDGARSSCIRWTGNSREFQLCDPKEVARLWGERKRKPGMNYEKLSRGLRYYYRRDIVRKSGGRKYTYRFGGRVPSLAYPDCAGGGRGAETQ
To be noted: protein: recombinant; tags: N-terminal GST; dsDNA, one strand shown. The procedure, abridged:
as §1

The target in a further assay is T11, ELF3 (Homo sapiens, UniProt P78545 1-371).
T11 sequence: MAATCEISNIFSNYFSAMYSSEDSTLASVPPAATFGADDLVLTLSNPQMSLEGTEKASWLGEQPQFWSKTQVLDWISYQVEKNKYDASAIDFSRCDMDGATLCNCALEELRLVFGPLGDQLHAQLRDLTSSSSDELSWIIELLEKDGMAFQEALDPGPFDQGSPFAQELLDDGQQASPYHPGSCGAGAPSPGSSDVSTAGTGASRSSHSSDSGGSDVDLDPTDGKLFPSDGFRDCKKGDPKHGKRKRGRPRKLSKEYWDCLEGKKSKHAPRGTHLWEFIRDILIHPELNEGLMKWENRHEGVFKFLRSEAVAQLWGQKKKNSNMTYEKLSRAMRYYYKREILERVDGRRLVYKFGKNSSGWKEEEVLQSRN
To be noted: protein: recombinant; tags: N-terminal GST; dsDNA, one strand shown. The procedure, abridged:
as §1

Another assay deals with CRX (Homo sapiens, UniProt O43186 1-299). To be noted: protein: recombinant; tags: N-terminal GST; dsDNA, one strand shown. Put shortly:
as §1

The target of another assay is ETV1 (Homo sapiens, UniProt P50549 1-477). To be noted: protein: recombinant; tags: N-terminal GST; dsDNA, one strand shown. Put shortly:
as §1

Chain of ETV1 (P50549 whole entry): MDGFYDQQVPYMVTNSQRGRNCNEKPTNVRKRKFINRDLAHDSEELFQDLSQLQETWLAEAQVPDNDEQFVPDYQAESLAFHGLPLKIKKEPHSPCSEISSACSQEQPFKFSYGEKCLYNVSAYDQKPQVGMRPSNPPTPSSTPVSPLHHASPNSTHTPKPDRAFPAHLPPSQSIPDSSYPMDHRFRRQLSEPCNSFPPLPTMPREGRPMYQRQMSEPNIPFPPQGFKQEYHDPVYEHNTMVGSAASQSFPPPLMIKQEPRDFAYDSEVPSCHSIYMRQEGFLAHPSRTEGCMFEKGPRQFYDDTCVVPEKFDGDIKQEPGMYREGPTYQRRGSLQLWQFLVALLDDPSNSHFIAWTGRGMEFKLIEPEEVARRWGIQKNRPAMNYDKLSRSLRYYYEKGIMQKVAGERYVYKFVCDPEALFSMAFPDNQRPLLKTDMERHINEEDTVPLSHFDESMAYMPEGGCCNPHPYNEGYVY
Chain of ELF4 (Q99607 whole entry): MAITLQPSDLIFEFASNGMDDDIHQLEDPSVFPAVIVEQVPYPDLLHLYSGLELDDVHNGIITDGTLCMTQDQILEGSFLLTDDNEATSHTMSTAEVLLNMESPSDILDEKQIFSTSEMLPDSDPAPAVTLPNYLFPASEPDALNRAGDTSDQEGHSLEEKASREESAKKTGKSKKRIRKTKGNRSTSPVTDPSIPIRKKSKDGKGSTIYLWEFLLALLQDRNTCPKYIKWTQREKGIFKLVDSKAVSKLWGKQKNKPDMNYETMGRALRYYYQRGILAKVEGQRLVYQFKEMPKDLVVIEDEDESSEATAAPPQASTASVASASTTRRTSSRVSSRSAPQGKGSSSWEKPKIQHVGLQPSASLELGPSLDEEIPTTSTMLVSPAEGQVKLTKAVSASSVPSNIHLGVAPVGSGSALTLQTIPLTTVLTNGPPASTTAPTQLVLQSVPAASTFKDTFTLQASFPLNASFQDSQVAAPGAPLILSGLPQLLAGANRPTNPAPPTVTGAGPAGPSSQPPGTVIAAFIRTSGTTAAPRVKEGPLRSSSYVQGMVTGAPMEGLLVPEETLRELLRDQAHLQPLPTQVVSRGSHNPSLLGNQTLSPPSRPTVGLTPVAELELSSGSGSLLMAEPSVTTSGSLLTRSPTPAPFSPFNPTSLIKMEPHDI
Chain of CRX (O43186 whole entry): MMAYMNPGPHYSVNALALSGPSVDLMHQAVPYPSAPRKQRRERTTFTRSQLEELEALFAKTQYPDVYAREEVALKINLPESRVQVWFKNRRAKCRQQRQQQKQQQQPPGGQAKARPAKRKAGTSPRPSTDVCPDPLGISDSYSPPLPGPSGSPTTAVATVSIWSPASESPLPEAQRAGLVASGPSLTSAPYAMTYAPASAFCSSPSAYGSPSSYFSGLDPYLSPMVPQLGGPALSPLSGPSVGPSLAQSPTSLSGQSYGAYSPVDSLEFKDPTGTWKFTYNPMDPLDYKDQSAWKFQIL
Chain of ETV5 (P41161 whole entry): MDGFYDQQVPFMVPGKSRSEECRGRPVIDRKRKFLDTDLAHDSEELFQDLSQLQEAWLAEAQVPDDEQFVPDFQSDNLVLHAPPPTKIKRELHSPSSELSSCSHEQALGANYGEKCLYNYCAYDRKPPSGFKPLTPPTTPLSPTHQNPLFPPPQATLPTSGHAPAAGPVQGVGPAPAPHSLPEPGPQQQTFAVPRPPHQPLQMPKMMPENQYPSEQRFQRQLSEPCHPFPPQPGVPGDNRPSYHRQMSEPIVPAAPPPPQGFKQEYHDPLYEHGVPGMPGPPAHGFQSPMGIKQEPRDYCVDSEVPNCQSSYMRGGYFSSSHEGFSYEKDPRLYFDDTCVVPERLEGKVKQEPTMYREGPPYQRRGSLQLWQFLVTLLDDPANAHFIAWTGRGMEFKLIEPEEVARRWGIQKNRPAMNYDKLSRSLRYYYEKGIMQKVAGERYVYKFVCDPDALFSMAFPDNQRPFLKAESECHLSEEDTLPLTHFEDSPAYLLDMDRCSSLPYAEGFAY

Take TCGAAT: the binding signal is 1 fold enrichment (6-mer frequency, TF over GST control) with FLI1; 1.09 fold enrichment (6-mer frequency, TF over GST control) with ELK1; 1.12 fold enrichment (6-mer frequency, TF over GST control) in the assay with GABPA; 1.08 fold enrichment (6-mer frequency, TF over GST control) in the assay with ERG; 1.11 fold enrichment (6-mer frequency, TF over GST control) with ELF1; 1.02 fold enrichment (6-mer frequency, TF over GST control) in the assay with EHF. In addition, the binding signal with SPIB is 1.07 fold enrichment (6-mer frequency, TF over GST control); in the assay with ELK3, 1.15 fold enrichment (6-mer frequency, TF over GST control); in the assay with FEV it was 1.03 fold enrichment (6-mer frequency, TF over GST control); with ETV5 it was 1.15 fold enrichment (6-mer frequency, TF over GST control); with HSF1 it was 2.2 fold enrichment (6-mer frequency, TF over GST control); with SPIC it was 1.03 fold enrichment (6-mer frequency, TF over GST control). Moreover, the binding signal in the assay with ELF4 is 1.1 fold enrichment (6-mer frequency, TF over GST control); with ELK4, 1.33 fold enrichment (6-mer frequency, TF over GST control); with ETV2 it was 1.03 fold enrichment (6-mer frequency, TF over GST control); with ELF3 it was 1.11 fold enrichment (6-mer frequency, TF over GST control); in the assay with CRX, 1.38 fold enrichment (6-mer frequency, TF over GST control); with ETV1, 1 fold enrichment (6-mer frequency, TF over GST control).
